Screening data (PubChem)
Rows were chosen to be rich in hits. Some 31% of all compounds tested hit in one or more screens of this group.
CYP2C9 inhib – inhibitors of human CYP2C9. inhibition, % at 5 µM. P11712. CYP2C9 Supersomes, luciferin-H conversion, luminescence. 96,000 compounds, 20% hits;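 active means blocking of liver enzyme CYP2C9 beyond about 50% at 5 µM, limit read from the data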
CYP2C19 act – increases human CYP2C19 enzyme activity. P33261. recombinant CYP2C19, luciferin-H EGE luminescence; stronger effect = higher value; 0 = fully inhibited enzyme, 1 = untreated enzyme. activation factor at 5 µM. 96,000 tested, under 10 active. AID 1025;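 active means activation factor of at least 2 at 5 µM in the primary screen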;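 further: 0 = wells with 2.5 mM tranylcypromine and 1 = vehicle-only wells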
Target sequence (P33261 whole entry, looked up): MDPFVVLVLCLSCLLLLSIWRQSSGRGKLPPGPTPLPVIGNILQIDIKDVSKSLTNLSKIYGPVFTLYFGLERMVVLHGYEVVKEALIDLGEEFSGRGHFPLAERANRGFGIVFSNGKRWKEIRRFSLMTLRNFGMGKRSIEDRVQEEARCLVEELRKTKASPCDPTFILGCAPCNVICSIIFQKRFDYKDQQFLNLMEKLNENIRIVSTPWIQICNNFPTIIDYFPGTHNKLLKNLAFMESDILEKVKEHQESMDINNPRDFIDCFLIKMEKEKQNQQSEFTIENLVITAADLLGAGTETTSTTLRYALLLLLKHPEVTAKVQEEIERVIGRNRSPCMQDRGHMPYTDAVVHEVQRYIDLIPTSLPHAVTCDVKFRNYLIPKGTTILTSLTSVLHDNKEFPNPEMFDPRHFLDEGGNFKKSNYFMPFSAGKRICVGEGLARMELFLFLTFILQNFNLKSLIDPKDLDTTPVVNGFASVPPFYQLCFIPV
CYP2C9 activ – CYP2C9 (human) activation. P11712. recombinant CYP2C9, luciferin-H conversion, luminescence; stronger effect = higher value; factor 1 = untreated enzyme, 0 = blocked. activation factor at 5 µM. 96,000 compounds, 1.4% hits;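 active means activation factor of 2 or more for CYP2C9 at a 5 µM dose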;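 further: 0 = sulfaphenazole-blocked wells and 1 = vehicle-only wells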
CYP2C19 inh – human CYP2C19 inhibition; P33261; CYP2C19 Supersomes, luciferin-H EGE luminescence, 30 min; inhibition, % at 5 µM; 96,000 compounds, 21% hits; AID 778;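 active means CYP2C19 inhibition above a set limit at 5 µM in the primary screen, cut at about 50% in these data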;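 further: plate controls were negative control wells for no effect and 2.5 mM tranylcypromine positive control for full effect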
* hit, by the source's call.

`COc1ccc2[nH]cc(CCN=C3SCC(=O)N3C)c2c1` gave CYP2C9 inhib 40, CYP2C19 act 0.2, CYP2C9 activ 0.6 and CYP2C19 inh 79*.
For Brc1ccc(OCc2ccccc2)c(CNCc2ccncc2)c1 the results were CYP2C9 inhib 84*, CYP2C19 act 0, CYP2C9 activ 0.2 and CYP2C19 inh 99*.
c1ccc(C2=Nn3c(nnc3-c3n[nH]c4c3CCC4)SC2)cc1 was read as CYP2C9 inhib 11, CYP2C19 act 0.5, CYP2C9 activ 0.9 and CYP2C19 inh 50.
`Cc1ccc(S(=O)(=O)N2CCN(S(=O)(=O)c3ccc(C)cc3)C2c2ccccc2)cc1` gave CYP2C9 inhib -42, CYP2C19 act 0.2, CYP2C9 activ 1.4 and CYP2C19 inh 79*.
CC(C)c1ccc(CN2CC(C(=O)O)CC2=O)cc1 (stereo not given) was read as CYP2C9 inhib 22, CYP2C19 act 0.9, CYP2C9 activ 0.8 and CYP2C19 inh 6.
`COc1ccc(CCN2CC(C#N)=C3c4cc(OC)c(OC)cc4CCN3C2)cc1OC` gave CYP2C9 inhib 76*, CYP2C19 act 0.4, CYP2C9 activ 0.2 and CYP2C19 inh 65*.
For CCN(c1ccccc1)S(=O)(=O)c1ccc(NC(=S)NC(=O)c2ccc(Br)o2)cc1 the results were CYP2C9 inhib 67*, CYP2C19 act 0.8, CYP2C9 activ 0.3 and CYP2C19 inh 23.
Cc1sc(NC(=O)c2ccco2)c(CN2CCN(c3ccccn3)CC2)c1C was read as CYP2C9 inhib 89*, CYP2C19 act 0.3, CYP2C9 activ 0.1 and CYP2C19 inh 65*.
For Cn1nc(C(F)(F)F)c(/C=N/OC(=O)c2ccccc2Cl)c1SCc1ccc(Cl)cc1 the results were CYP2C9 inhib 77*, CYP2C19 act 0.5, CYP2C9 activ 0.2 and CYP2C19 inh 54*.
Screening Cc1cc(C)c2nc(SCC(=O)N3CCCCC3)c(C#N)cc2c1 returned CYP2C9 inhib -10, CYP2C19 act 1, CYP2C9 activ 1.1 and CYP2C19 inh 0.
Screening O=C1CCCN1CCCNc1ncnc2c1cnn2-c1ccc(Cl)cc1 returned CYP2C9 inhib 11, CYP2C19 act 0.9, CYP2C9 activ 0.9 and CYP2C19 inh 11.
`O=C1CC(C(=O)Nc2ccc(F)c(Cl)c2)N=C(N2CCCCC2)N1` (stereo not given) gave CYP2C9 inhib 10, CYP2C19 act 0.9, CYP2C9 activ 0.9 and CYP2C19 inh 7.
COC(=O)Cc1c(O)ccn(Cc2cccc3ccccc23)c1=O was read as CYP2C9 inhib 47, CYP2C19 act 0.4, CYP2C9 activ 0.5 and CYP2C19 inh 64*.
`CC(C)(C)c1nc2scc(-c3cccs3)c2c(=O)o1` gave CYP2C9 inhib 12, CYP2C19 act 1, CYP2C9 activ 0.9 and CYP2C19 inh 3.
`CCOC(=O)c1cnc2c(C#N)c(C)nn2c1-c1ccccc1` gave CYP2C9 inhib 11, CYP2C19 act 0.1, CYP2C9 activ 0.9 and CYP2C19 inh 95*.
Cc1ccc2oc(=O)n(CCCOc3ccccc3)c2c1 was read as CYP2C9 inhib 46, CYP2C19 act 0.1, CYP2C9 activ 0.5 and CYP2C19 inh 94*.
`COC(=O)[C@H](CCSC)NC(=O)NCc1ccccn1` gave CYP2C9 inhib -5, CYP2C19 act 0.9, CYP2C9 activ 1.1 and CYP2C19 inh 7.
Screening COc1cccc(NC(=O)c2ccc(-n3cccn3)nc2)c1 returned CYP2C9 inhib 22, CYP2C19 act 0.8, CYP2C9 activ 0.8 and CYP2C19 inh 18.
CCN(CC)S(=O)(=O)c1ccc(-c2nnc(SCC(=O)N3CCOCC3)o2)cc1 was read as CYP2C9 inhib 32, CYP2C19 act 0.8, CYP2C9 activ 0.7 and CYP2C19 inh 21.
Screening COc1ccc(Cl)cc1NC(=O)/C=C\C(=O)O returned CYP2C9 inhib -8, CYP2C19 act 1.1, CYP2C9 activ 1.1 and CYP2C19 inh -15.
For CCOc1ccc(Oc2cc(NC(=O)c3ccco3)cc([N+](=O)[O-])c2)cc1 the results were CYP2C9 inhib 53*, CYP2C19 act 0.7, CYP2C9 activ 0.5 and CYP2C19 inh 33.
O=C(OCc1ccco1)c1ccc(S(=O)(=O)N2CCCCC2)cc1 was read as CYP2C9 inhib -24, CYP2C19 act 1.2, CYP2C9 activ 1.2 and CYP2C19 inh -19.
CCc1nnc(NC(=O)c2ccc(COc3ccccc3)o2)s1 was read as CYP2C9 inhib 35, CYP2C19 act 0.9, CYP2C9 activ 0.7 and CYP2C19 inh 6.
`Cn1c(C(=O)OCC(=O)NCc2ccco2)cc2sccc21` gave CYP2C9 inhib 26, CYP2C19 act 0.6, CYP2C9 activ 0.7 and CYP2C19 inh 40.
For Cc1ccc(Cl)cc1N1CCN(C(=O)c2ccc(NS(=O)(=O)c3c(C)noc3C)cc2)CC1 the results were CYP2C9 inhib 100*, CYP2C19 act 0.9, CYP2C9 activ 0 and CYP2C19 inh 15.
CCC(C)(C(=O)NC1CCCCC1)N(Cc1ccco1)C(=O)c1ccccn1 (stereo not given) was read as CYP2C9 inhib -4, CYP2C19 act 1, CYP2C9 activ 1 and CYP2C19 inh 2.
CC(=O)N1C(c2ccccc2)CC(=O)OC1c1ccc2c(c1)OCO2 (stereo not given) was read as CYP2C9 inhib 14, CYP2C19 act 0.3, CYP2C9 activ 0.9 and CYP2C19 inh 69*.
`c1ccc(Cn2ncc3ccccc32)cc1` gave CYP2C9 inhib 6, CYP2C19 act 0.8, CYP2C9 activ 0.9 and CYP2C19 inh 24.
`CCc1ccc(N2CC(C(=O)Nc3cccnc3)CC2=O)cc1` (stereo not given) gave CYP2C9 inhib 74*, CYP2C19 act 0.4, CYP2C9 activ 0.3 and CYP2C19 inh 58*.
Cn1c(=O)c2c(nc(CN3CCC(C(N)=O)CC3)n2CCCc2ccccc2)n(C)c1=O was read as CYP2C9 inhib 71*, CYP2C19 act 0.4, CYP2C9 activ 0.3 and CYP2C19 inh 59*.
CCC1CCC2(CC1)NNC(=S)NN2 was read as CYP2C9 inhib 19, CYP2C19 act 0.7, CYP2C9 activ 0.8 and CYP2C19 inh 33.
For CCOC(=O)CCC(=O)N1CCOCCOCCN(C(=O)CCC(=O)OCC)CCOCCOCC1 the results were CYP2C9 inhib 2, CYP2C19 act 1, CYP2C9 activ 1 and CYP2C19 inh -2.
Screening O=C(NCCCn1ccnc1)c1cnn2c1NC(c1ccccc1)CC2C(F)(F)F (stereo not given) returned CYP2C9 inhib 97*, CYP2C19 act 0.2, CYP2C9 activ 0 and CYP2C19 inh 85*.
Screening Cc1cccc(Nc2nc(NCc3ccco3)nc(N3CCOCC3)n2)c1 returned CYP2C9 inhib 92*, CYP2C19 act 0.2, CYP2C9 activ 0.1 and CYP2C19 inh 82*.
O=C(Nc1cccc(Cl)c1)OCc1cncs1 was read as CYP2C9 inhib 87*, CYP2C19 act 0, CYP2C9 activ 0.1 and CYP2C19 inh 99*.
Screening COc1c2c(nc3occc13)C(CCC(C)(C)O)(OC)C(O)CC2 (stereo not given) returned CYP2C9 inhib 54*, CYP2C19 act 0.4, CYP2C9 activ 0.5 and CYP2C19 inh 56*.
